Compound activity (PubChem BioAssay)
This is a sample that favours compounds with a hit; in the whole collection about 4.2% have one here.
Wnt bcat act = Wnt/beta-catenin pathway activation | Wnt/beta-catenin reporter cell assay, activator, plate reader | activation, % at 9.35 µM | actives 1.2% (n = 300,000) | AID 743398; in the data active means activation above about 30%, passing the limit was not always enough; inconclusive means no clear call, values can overlap the other calls;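 further: 0% = neutral control wells and 100% = positive control wells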
ssDAF-12 act = activates DAF-12 receptor from parasite S. stercoralis; AID 652126; activation, % at 6.8 µM; HEK293 ssDAF-12/GRIP1 lit1-tk-luc reporter, luminescence; % of 3 µM dafachronic acid response; actives 1% (n = 370,000);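 active means activation above the mean over all tested compounds plus 3 SD, cut at about 0.9% in these data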;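 further: 0% = DMSO-only wells and 100% = 3 µM delta7-dafachronic acid wells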
DAX1 inh = blocks DAX1 repression of SF-1 activated StAR promoter. HEK293T StAR-luciferase reporter, SF-1/DAX-1 repression relief. inhibition, % at 6.8 µM. actives 1.1% (n = 370,000). AID 652010;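 active means inhibition above the mean over all tested compounds plus 3 SD, cut at about 3.6% in these data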;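 further: 0% = DAX-1 cells with DMSO and 100% = cells lacking DAX-1 with DMSO; higher inhibition means more luminescence from relief of DAX-1 repression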
esBAF inh = SWI/SNF esBAF complex inhibition. mouse ES cells, Bmi1-luciferase knock-in reporter, 24 h; 100% = twice the neutral-well signal. reporter increase, % at 12.5 µM. actives 2% (n = 350,000). AID 602393; in the data active means activation above about 40%; inconclusive means no clear call, values can overlap the other calls;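 further: 0% = median of the plate's neutral control wells and 100% = double that signal; a rise in the Bmi1 reporter signal indicates esBAF inhibition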
hgDAF12 agonist = agonists of H. glycines DAF-12 nuclear receptor | AID 687014 | actives 1.8% (n = 370,000) | HEK293 GAL4-hgDAF12 UAS-luciferase reporter, agonist luminescence; normalized to butyrate control | activation, % at 6.8 µM;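 active means activation above a cutoff set at the mean of all screened compounds plus 3 SD, cut at about 10% in these data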;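 further: 0% = DMSO wells and 100% = sodium butyrate wells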
hcDAF12 agonist = activators of H. contortus DAF-12 nuclear receptor. HEK293 hcDAF-12 lit1-tk-luc reporter, luminescence; 0% DMSO, 100% Δ7-dafachronic acid. activation, % at 6.8 µM. actives 1.4% (n = 370,000). AID 652067;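 active means activation above the mean of all tested compounds plus 3 SD, cut at about 5.5% in these data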;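 further: 100% = response to 3 µM Δ7-dafachronic acid high control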
DAX1 conf = NR0B1 (human) inhibition, confirmation | AID 652134 | inhibition, % at 6.8 µM | HEK293T StAR-promoter luciferase reporter, SF-1/DAX-1 repression | actives 87% (n = 2,400) | shares compounds with DAX1 inh;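 active means inhibition above the average of every tested compound plus 3 SD, cut at about 3.8% in these data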;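 further: 0% = DAX-1 cells with DMSO and 100% = no DAX-1 control cells with DMSO; active compounds raise luminescence by relieving repression of the StAR reporter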
SF1 mutant ctr = nonselective inhibitor or artifact in SF-1 mutant DAX1 counter-screen; shares compounds with DAX1 inh; HEK293 StAR-luciferase, SF-1 AF2 mutant, luminescence; actives 78% (n = 2,400); inhibition, % at 6.8 µM; AID 652136;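 active means inhibition above the mean of all tested compounds plus 3 SD, cut at about 3% in these data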;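 further: 0% = DAX-1 transfected cells with DMSO and 100% = cells without DAX-1 with DMSO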
LXRb hcDAF ctr = counter-screen for hcDAF-12 agonists: agonists of human LXR-beta; 3,400 tested, under 10 active; activation, % at 6.8 µM; HEK293 Gal4-LXR tk-luc reporter, luminescence, 24 h; normalized: DMSO 0%, positive control 100%; shares compounds with hcDAF12 agonist;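 active means mean percent activation of the reporter above a cutoff set as the average over tested compounds plus their standard deviation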
Target sequence (P55055 whole entry, looked up, the tested form may be a part): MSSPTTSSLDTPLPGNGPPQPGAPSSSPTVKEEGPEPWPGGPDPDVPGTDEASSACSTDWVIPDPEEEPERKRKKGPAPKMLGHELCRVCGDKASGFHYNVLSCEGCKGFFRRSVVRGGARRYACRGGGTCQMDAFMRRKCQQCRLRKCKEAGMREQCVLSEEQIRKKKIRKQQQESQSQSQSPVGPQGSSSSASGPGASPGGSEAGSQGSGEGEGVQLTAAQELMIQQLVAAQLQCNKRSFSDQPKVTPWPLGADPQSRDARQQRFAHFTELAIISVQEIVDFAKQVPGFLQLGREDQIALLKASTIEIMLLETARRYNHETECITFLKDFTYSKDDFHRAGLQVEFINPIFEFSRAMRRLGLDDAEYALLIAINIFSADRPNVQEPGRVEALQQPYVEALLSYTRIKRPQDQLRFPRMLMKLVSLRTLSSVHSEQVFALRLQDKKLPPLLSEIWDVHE
hcDAF12 conf = hcDAF-12 agonism, confirmation assay; shares compounds with hcDAF12 agonist; actives 61% (n = 3,400); HEK293 hcDAF-12 lit1-tk-luc reporter, luminescence; % of Δ7-dafachronic acid response; activation, % at 6.8 µM;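 active means mean activation across triplicate tests above the threshold derived from the earlier primary screen, cut at about 5.5% in these data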;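 further: 0% = DMSO only wells and 100% = 3 µM Δ7-dafachronic acid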
An asterisk follows results filed as active; u = inconclusive; x = no result shown.

SMILES	Wnt bcat act	ssDAF-12 act	DAX1 inh	esBAF inh	hgDAF12 agonist	hcDAF12 agonist	DAX1 conf	SF1 mutant ctr	LXRb hcDAF ctr	hcDAF12 conf
Clc1ccccc1NN=Cc1ccccn1	59.8*	1.0*	8.0*	x	18.8*	12.9*	7.6*	4.7*	0.7	9.6*
O=C(CN1CCOCC1)NCC[C@H]1CC[C@H](NC(=O)Cc2ccccn2)[C@@H](CO)O1	x	x	x	0.5	x	x	x	x	x	x
O=C(/C=C\Nc1ccccn1)c1ccccc1	5.8	0.6	5.3*	-47.7	8.7	11.8*	10.0*	0.6	1.3	9.7*
COc1ccc2oc(C(=O)NCC3CCCO3)c(C)c2c1 (configuration not stated)	-2.6	0.6	6.5*	31.7	6.4	11.8*	5.1*	2.2	0.6	6.5*
Cc1ccc(C(=O)Nc2ccc3c(c2)nc2n3CCSC2)cc1	32.7*	0.4	4.6*	5.1	9.9	7.0*	13.0*	7.5*	1.1	4.1
CC(CCn1cccn1)NC(=O)c1cc(COc2ccc(F)cc2F)on1 (configuration not stated)	-2.8	-0.9	-0.3	-0.4	-2.4	-0.9	x	x	x	x
CCCCCN1CC(O)=C(c2nc3ccccc3[nH]2)C1=N	7.0	-0.8	3.2	x	5.5	0.0	x	x	x	x
NCC[C@@H]1CC[C@@H](NS(=O)(=O)Cc2ccccc2)[C@H](CO)O1	x	x	x	-4.2	x	x	x	x	x	x
COc1ccc(-c2csc(-c3ccccc3)n2)c(OC)c1	13.2	2.4*	8.9*	x	21.5*	15.0*	18.5*	8.5*	1.9	10.6*
Oc1cccc(/C=N/Nc2cccc3cccnc23)c1	14.1	3.7*	5.7*	5.4	23.1*	21.3*	20.2*	10.0*	2.1	24.6*
c1ccc(-c2cc3nc(NCc4cccs4)ccn3n2)cc1	5.5	0.7	7.8*	66.8*	12.2*	10.1*	16.1*	8.1*	1.6	6.6*
C[C@@H]1CN([C@@H](C)CO)C(=O)c2cc(NC(=O)CCC(F)(F)F)ccc2O[C@@H](C)CCCCO[C@@H]1CN(C)C(=O)Nc1ccc(C(F)(F)F)cc1	x	x	x	0.3	x	x	x	x	x	x
COc1cccc(CNC(=O)C[C@@H]2CC[C@@H](NC(C)=O)[C@@H](CO)O2)c1	x	x	x	1.8	x	x	x	x	x	x
O=C(CCN1C(=O)C2CCCCC2C1=O)Nc1nc2ccc(F)cc2s1 (configuration not stated)	u	0.8	4.7*	-31.9	8.9	6.9*	13.1*	3.5*	2.0	15.3*
C/C(=N\Nc1cccc2cccnc12)c1ccccc1O	12.0	4.2*	5.6*	x	24.9*	24.9*	13.8*	4.3*	2.7	20.3*
Cc1cc(-c2nc3ccccc3s2)ccc1N	-2.3	3.1*	6.7*	x	11.8*	14.7*	10.3*	3.1*	2.0	20.9*
O=C(c1ccc(CS(=O)c2ccccc2Cl)o1)N1CCCCCC1 (configuration not stated)	1.2	-1.1	-2.0	10.7	4.2	-0.8	x	x	x	x
Cc1ccnc(NC(=O)Cc2ccc(-c3ccccc3)cc2)c1	15.2	1.3*	14.7*	x	33.5*	9.9*	20.6*	0.7	2.3	9.6*
CC(=O)N(C)C[C@H]1Oc2ncc(-c3cncnc3)cc2C(=O)N([C@@H](C)CO)C[C@H]1C	x	x	x	3.1	x	x	x	x	x	x
COc1ccccc1NC(CC(=O)c1ccccc1)C(=O)OCC(=O)c1ccc(F)cc1 (configuration not stated)	x	2.7*	6.2*	x	18.2*	17.6*	15.0*	6.6*	2.6	19.0*
Cc1ccc(S(=O)(=O)N2C[C@H](O)COC[C@@H]3O[C@H](CC(=O)NCC4CCCCC4)CC[C@H]32)cc1	x	x	x	-2.0	x	x	x	x	x	x
Cc1ccc(-n2nc3ccc(NC(=O)C(C)C)cc3n2)cc1	-3.9	1.0*	5.1*	100.2*	17.3*	9.8*	15.8*	7.7*	1.7	6.8*
O=C1Cc2c([nH]c3ccc(Br)cc23)-c2ccccc2N1	96.1*	0.1	7.5*	x	11.4*	10.7*	6.4*	-5.6	1.6	8.5*
CCC(=O)n1nc(-c2ccco2)nc1SCc1ccccc1	10.9	-0.5	1.2	29.7	4.9	0.3	x	x	x	x
COCCn1c(C)cc(C(=O)COC(=O)c2cccnc2SC)c1C	-1.8	0.2	5.8*	x	9.2	7.7*	15.5*	5.6*	1.6	9.4*
SMILES	Wnt bcat act	ssDAF-12 act	DAX1 inh	esBAF inh	hgDAF12 agonist	hcDAF12 agonist	DAX1 conf	SF1 mutant ctr	LXRb hcDAF ctr	hcDAF12 conf
COc1ccc(CN2C[C@H](C)[C@@H](OC)CN(C)C(=O)c3ccc(NC(=O)c4nc5ccccc5s4)cc3OC[C@@H]2C)cc1	x	x	x	31.3	x	x	x	x	x	x
CC1CCN(C(=O)c2cc3c(=O)n4ccccc4nc3s2)CC1	7.0	-0.1	1.2	29.2	1.4	2.9	x	x	x	x
O=C(/C=C1\OCc2cc(OCc3ccccc3)ccc21)OCc1ccccc1	-1.5	-1.1	0.7	x	3.9	-0.1	x	x	x	x
COc1ccc(-c2ccc3oc(-c4ccsc4)c(-c4ccc(OC)cc4)c3c2)cc1	-6.6	-0.9	0.1	1.7	1.3	-0.7	x	x	x	x
Cc1ccc(/C=C/C(=O)N2CCc3ccccc32)o1	u	1.3*	5.2*	22.9	12.5*	12.6*	15.6*	7.3*	1.9	9.9*
CC(C)C#Cc1cnc2c(c1)C(=O)N([C@H](C)CO)C[C@H](C)[C@@H](CN(C)C(=O)c1ccccn1)O2	x	x	x	-0.8	x	x	x	x	x	x
C[C@@H]1CCCCO[C@@H](CN(C)CC2CCCCC2)[C@@H](C)CN([C@H](C)CO)C(=O)c2cc(NS(=O)(=O)c3cn(C)cn3)ccc2O1	x	x	x	1.7	x	x	x	x	x	x
Cc1ccc(-c2noc(-c3ccccc3Br)n2)cc1	x	2.9*	5.5*	-29.2	14.1*	16.1*	16.1*	7.8*	1.9	21.0*
COc1cccc(-c2nc(-c3cccs3)no2)c1	-1.1	4.0*	5.3*	-53.2	25.8*	14.6*	16.7*	10.7*	1.9	16.2*
COc1ccc(OCc2cc(C(=O)NCCCc3ccccc3)no2)c(Cl)c1	3.0	-1.5	-1.9	x	-1.3	0.1	x	x	x	x
C[C@@H]1CN([C@@H](C)CO)C(=O)c2cc(NC(=O)c3ccncc3)ccc2O[C@@H](C)CCCCO[C@H]1CN(C)C(=O)CCCN(C)C	x	x	x	-1.8	x	x	x	x	x	x
CCC(=O)Nc1ccc2oc(-c3cccnc3)nc2c1	-2.4	-1.2	1.4	x	4.4	0.2	x	x	x	x
CCOc1ccc(N/C=C/C(=O)c2ccccc2)c([N+](=O)[O-])c1	-2.8	0.2	7.5*	x	9.3	11.1*	1.3	-2.4	1.0	4.1
